In PubChem BioAssay (NCI):
Compounds without any hit were thinned out: in the full panel of roughly 83,000, 20% have a hit.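 In brief: 96-well plates, 48 h treatment, single concentration, percent growth endpoint.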 Unmarked numbers belong to inactive results. The source made the active and inactive calls. Rule for the calls: active = growth percent below 10; inactive = the rest.

Experiments:
Assay in all cases: NCI-60 one-dose screen, 48 h (100 = growth as untreated, 0 = no growth, -100 = all killed)
Conditions in all cases: 10 µM unless noted
SK-MEL-2 melanoma = system: SK-MEL-2 melanoma
EKVX NSCLC = system: EKVX NSCLC
SN12C renal = system: SN12C renal
UO-31 renal = system: UO-31 renal
TK-10 renal = system: TK-10 renal
ACHN renal = system: ACHN renal
CAKI-1 renal = system: CAKI-1 renal
CCRF-CEM leukemia = system: CCRF-CEM leukemia
MOLT-4 leukemia = system: MOLT-4 leukemia
SR leukemia = system: SR leukemia
RPMI-8226 leukemia = system: RPMI-8226 leukemia
OVCAR-8 ovarian = system: OVCAR-8 ovarian
OVCAR-5 ovarian = system: OVCAR-5 ovarian
OVCAR-4 ovarian = system: OVCAR-4 ovarian
SK-OV-3 ovarian = system: SK-OV-3 ovarian
IGROV1 ovarian = system: IGROV1 ovarian
OVCAR-3 ovarian = system: OVCAR-3 ovarian
HS 578T breast = system: HS 578T breast
NCI/ADR-RES ovarian = system: NCI/ADR-RES ovarian

Compound | growth (SK-MEL-2 melanoma) | growth (EKVX NSCLC) | growth (SN12C renal) | growth (UO-31 renal) | growth (TK-10 renal) | growth (ACHN renal) | growth (CAKI-1 renal) | growth (CCRF-CEM leukemia) | growth (MOLT-4 leukemia) | growth (SR leukemia) | growth (RPMI-8226 leukemia) | growth (OVCAR-8 ovarian) | growth (OVCAR-5 ovarian) | growth (OVCAR-4 ovarian) | growth (SK-OV-3 ovarian) | growth (IGROV1 ovarian) | growth (OVCAR-3 ovarian) | growth (HS 578T breast) | growth (NCI/ADR-RES ovarian)
N=C(N)c1ccc(OCCCCCCCCCCOc2ccc(C(=N)N)cc2)cc1 | -90.3% (active) | -84.4% (active) | -96.3% (active) | 43.9% | -93.5% (active) | -21.3% (active) | -94.8% (active) | -47.8% (active) | -61% (active) | -60.4% (active) | -59.8% (active) | -74.5% (active) | -91.5% (active) | -95.8% (active) | -91.4% (active) | -80.7% (active) | -92.4% (active) | -56.9% (active) | 87.1%
c1ccc2c(-c3nccs3)c[nH]c2c1 | 112% | 88.6% | 98.3% | 85.1% | 84.4% | 97.6% | 95.6% | 111% | 91.8% | 86% | 104% | 106% | 97.3% | 110% | 99.7% | 101% | 103% | 98.3% | 103%
COc1cccc(-c2nc3occn3c2-c2ccnc(NCCCNS(=O)(=O)c3ccc(C(F)(F)F)cc3)n2)c1 | 92.3% | 92.8% | 85.4% | 71.5% | 106% | 89.3% | 75.3% | 93.9% | 69% | 97.2% | 79.3% | 87% | 128% | 76.4% | 81.9% | 90.5% | 100% | 98.2% | 89.2%
CCc1c(Cl)nc(N)nc1Nc1ccc(C)c(C)c1 | 99.3% | 89.2% | 99.9% | 90.8% | 103% | 99.7% | 86.5% | 100% | 94.4% | 73% | 104% | 102% | 110% | 98% | 109% | 97.4% | 116% | 97.9% | 99.2%
O=C(Cc1ccc(/C=C/C(=O)c2ncc[nH]2)cc1)Nc1ccc(Cl)cc1 | 94.9% | 65.2% | 7.28% (active) | 2.84% (active) | 59.8% | 42.7% | 32.1% | -6.35% (active) | 5.1% (active) | 0.986% (active) | -29.2% (active) | -6.61% (active) | 41.7% | 37.5% | 64.3% | 27.9% | -4.9% (active) | 5.07% (active) | 19.5%
COC(=O)C(OC(C)=O)C(OC(C)=O)c1ccc(OC)c(OC)c1 (centres undefined) | 96.5% | 107% | 101% | 106% | 115% | 104% | 101% | 94.9% | 85.5% | 90.9% | 103% | 103% | 108% | 94.2% | 110% | 114% | 104% | 110% | 94.1%
O=C(c1nc2ccccc2[nH]1)C1C(c2ccc(Br)cc2)C2CC3CCCC[C@H]3N2[C@@]12C(=O)Nc1cc(Cl)ccc12 (some centres undefined) | 73.3% | 37% | 39.7% | 20.6% | 40.7% | 29.9% | 17.7% | 32% | 6.93% (active) | 31.3% | 17% | 58.5% | 46.8% | 34.7% | 67.6% | 28.8% | – | 66.8% | 46.7%
CCOC(=O)Oc1c(OC)cc(C(=O)c2ccc(OC)c(O)c2OC)cc1OC | 24.8% | 58.9% | 46% | 46.9% | 43% | 38.5% | 32% | 15.2% | 28.1% | 28% | 21% | 28.5% | 76.6% | 75.3% | 31.6% | 41.8% | -1.93% (active) | 14.7% | -9.66% (active)
O=c1ccc(-c2nc(N3CCOCC3)c3ccccc3n2)c[nH]1 | 108% | 59.2% | 94.6% | 83.1% | 87.3% | 93.1% | 95.9% | 108% | 110% | 100% | 101% | 110% | 83.2% | 94.2% | 105% | 107% | – | 62.5% | 96.9%
CCOC(=O)Nc1ccc(-c2ccc3c(c2)NC(=O)/C3=C\c2ccc[nH]2)cc1 | 114% | 30.8% | 102% | 72.6% | 77% | 100% | 93.7% | 98.3% | 98.8% | 19.3% | 100% | 105% | 72.8% | 45% | 91% | 94.1% | 106% | 106% | 102%
O=C(O)c1ccc(NCc2cn(-c3ccc(C(F)(F)F)cc3)nc2-c2ccc(C(=O)O)cc2)cc1 | 112% | 98% | 103% | 84.2% | 106% | 109% | 95.8% | 106% | 109% | 97.3% | 112% | 103% | 103% | 111% | 113% | 106% | 115% | 107% | 104%
N/C(=N\C(N)=N\c1nc2ccccc2s1)c1cccc(Cl)c1 | 100% | 83.3% | 38.5% | 33.2% | 111% | 75.5% | 33.2% | 73.3% | 72.5% | 16.6% | 80.8% | 70.8% | 111% | 71.5% | 98.3% | 75.9% | – | 97% | 77.4%
O=S(=O)(Nc1ccc(-n2cnc3cc(-c4ccc(O)cc4)ccc32)cc1)c1ccccc1 | 83.2% | 98.4% | 73.4% | 51.3% | 113% | 80.6% | 68.7% | 69.9% | 71.7% | 78% | 69.1% | 84.4% | 111% | 74.1% | 127% | 91.4% | 95.8% | 97.3% | 91.9%
O=C(NCCc1ccccc1)Nc1ccc2cc3ccc(NC(=O)NCCc4ccccc4)cc3nc2c1 | 0.339% (active) | 71.9% | -40.1% (active) | 89.9% | 99.2% | 100% | 86.6% | 0.959% (active) | -46.4% (active) | -30.2% (active) | 49.1% | 23.8% | 50.6% | 62.6% | 41.4% | 48.2% | – | -26.2% (active) | 105%
O=S(=O)(NCCCNc1nccc(-c2c(-c3cccc(F)c3)nc3sccn23)n1)c1cccc(F)c1 | 47.6% | 52.4% | 56.3% | 28.2% | 72.3% | 42.5% | 41.5% | 24.7% | 9.94% (active) | 64.9% | 28% | 18.4% | 110% | 26.8% | 66% | 18.9% | – | 63.7% | 17.6%
CCOc1cccc(-c2nc(N)nc(Nc3ccccc3SSc3ccccc3Nc3nc(N)nc(-c4cccc(OCC)c4)n3)n2)c1 | 98.1% | 60.5% | 32.9% | -25.5% (active) | 102% | 59.5% | 8.02% (active) | 46.5% | 56.7% | 7.62% (active) | 56.4% | 59.9% | 99.7% | 71.7% | 125% | 62.6% | – | 69.2% | 19%
O=C1Nc2cc(-c3ccc(NS(=O)(=O)c4ccccc4)cc3)ccc2/C1=C/c1ccc[nH]1 | 112% | 28.9% | 96.2% | 69.2% | 68.9% | 88.5% | 82.9% | 63.9% | 73.1% | 6.67% (active) | 77.8% | 97.1% | 52% | 68.7% | 79.1% | 93.1% | – | 97.7% | 92.6%
O=C(Nc1cccc(C(=O)N2CCc3ccc(Cl)cc32)c1)c1ccco1 | 25.8% | 54.1% | 49.6% | 45.1% | 77.6% | 48.2% | 29.6% | 29.4% | 30.1% | 20.4% | 34.6% | 51.5% | 70.7% | 70.5% | 82.6% | 31.1% | 18.2% | 28.9% | 24.2%
COc1cc(-c2csc(NC(=O)c3cc(F)cc(C(F)(F)F)c3)n2)cc(OC)c1OC | 14.9% | 50% | 35% | 45.3% | 65.1% | 49.1% | 42.7% | 17% | 25.8% | 16.1% | -4.32% (active) | 37.7% | 82.7% | 58.7% | 54.3% | 43.8% | 12.2% | 20% | 49.8%
O=C1Nc2cc(-c3cccc([N+](=O)[O-])c3)ccc2/C1=C/c1ccc[nH]1 | 88.1% | 29.8% | 101% | 68.6% | 65.6% | 92.3% | 80.9% | 91.5% | 97.4% | 11.3% | 81.3% | 101% | 48.8% | 45.4% | 59.6% | 54.5% | – | 102% | 99.2%
COc1cccc(-c2ccc3c(c2)NC(=O)/C3=C\c2ccc[nH]2)c1 | 52.7% | 26.1% | 69.2% | 52.7% | 27.1% | 40.2% | 28.3% | 19% | 34.4% | 8.43% (active) | 17.5% | 74.2% | 53.2% | 54.7% | 58.9% | 29.7% | – | 56.4% | 40.4%
COc1c(Cl)c2c(c(OC)c1OC)-c1ccc(SC)c(=O)cc1[C@@H](NC(=O)OCC(F)(F)F)CC2 | 46.3% | 40% | 24.2% | 28.6% | 44.5% | 25.8% | 15.6% | 4.8% (active) | 3.85% (active) | -0.191% (active) | 2.59% (active) | 20% | 35% | 39.6% | 48.2% | 13.5% | -14.2% (active) | 12.1% | 14.6%
Cc1ccc(-n2c3c(c(-c4ccccc4)c2-c2ccccc2)C2=NCCN2C=N3)cc1 | 99.3% | 80.8% | 85% | 68.9% | 144% | 96.4% | 72.9% | 98.5% | 92.9% | 80% | 77.8% | 75.2% | 103% | 78.5% | 94.7% | 62.6% | 90.5% | 94.8% | 100%
CCOC(=O)CSc1nc2ccccc2c(=O)n1Cc1ccc(S(N)(=O)=O)cc1 | 111% | 97.1% | 99.5% | 84.3% | 98.7% | 102% | 91.3% | 97.1% | 104% | 99.6% | 98.2% | 101% | 97.5% | 116% | 107% | 105% | 112% | 97.9% | 104%
Cc1cc2c(C(=O)NCC#N)cccc2n1-c1nc2c(c(NCc3ccccc3)n1)CCCC2 | -44.7% (active) | -18.8% (active) | -67.9% (active) | -84.3% (active) | -17.7% (active) | -4.35% (active) | -2.84% (active) | 7.4% (active) | -15.6% (active) | 4.15% (active) | 5.03% (active) | 8.66% (active) | 1.88% (active) | -8.8% (active) | -6.94% (active) | -22.1% (active) | -59.9% (active) | 12% | 1.16% (active)
Nc1c(C(=O)Nc2ccnc3ccccc23)sc2nc3c(cc12)CN(Cc1ccccc1)CC3 | 101% | 66.1% | 74.6% | 62.2% | 102% | 68.4% | 74.7% | 26.1% | 18.2% | 35.5% | 38.8% | 69.5% | 94.1% | 78.6% | 98.9% | 86.4% | – | 89.9% | 69.2%
